# Measurements published in PubChem BioAssay (NCATS).
# Records with an inconclusive call do not appear. A number with no mark means an inactive call. Active and inactive are the calls of the source. The call rests on the fitted dose curve; in most records, active means well fitted inhibition curve with a large enough effect; inconclusive means small, poorly fitted or top-dose-only effect; inactive means flat fitted curve, though single readings scatter.
# Experiment: P-glycoprotein substrates identified in KB-8-5-11 adenocarcinoma cell line, qHTS therapeutic library screen (AID 1346987); further: nearly all actives have a fitted effect of over 65% in size
# Details: KB-8-5-11 (P-gp overexpressing) viability, CellTiter-Glo, 72 h; series mostly up to 44.5 µM; activity change, negative = cytotoxicity: at the top concentration
# How it was run: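 Steps: plate 500 KB-8-5-11 cells/well in DMEM + 10% FCS (colchicine removed); pin compounds in dose-response; incubate 72 h, 37 degree C, 5% CO2; add CellTiter-Glo, 5 min; read luminescence.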
# On the % scale 0 is the no-effect control and ±100 the full control effect; potency means the concentration at half of the fitted maximal effect.
Compound,outcome,"activity change, negative = cytotoxicity",Potency
N#CC(OC1OC(COC2OC(CO)C(O)C(O)C2O)C(O)C(O)C1O)c1ccccc1 (centres undefined),inactive [at 17.3 µM],–,–
CCNC1(c2cccs2)CCCCC1=O (centres undefined),–,1.87% [at 17.3 µM],–
ClC1C(Cl)C(Cl)C(Cl)C(Cl)C1Cl (centres undefined),–,3.95%,–
CC(C)(C)c1cc(O)ccc1O,–,-20.8%,–
COC1CC(OC2CCC3(C)C(=CCC4C3CCC3(C)C(C(C)OC5OC(COC6OC(CO)C(O)C(O)C6O)C(O)C(O)C5O)CCC43O)C2)OC(C)C1OC1OC(C)C(O)C(OC)C1O (centres undefined),inactive [at 9.29 µM],–,–
c1cc2c(c(NC3=NCCN3)c1)CCCC2,–,-23.2%,–
CC(=O)O[C@H]1CC[C@@]2(C)C(=CC[C@@H]3[C@@H]2CC[C@]2(C)C(=O)CC[C@@H]32)C1,–,-6.94% [at 17.3 µM],–
CCON=O,–,-21.4%,–
C=CCN1CC[C@]23c4c5ccc(O)c4O[C@H]2[C@@H](O)C=C[C@H]3[C@H]1C5,–,-0.996%,–
CCC(C)(OC(C)=O)C(=O)O[C@H]1[C@H](OC(C)=O)C[C@@H]2[C@@](C)([C@@H]3C[C@H]4C=CO[C@H]4O3)[C@H](C)C[C@H](OC(C)=O)[C@@]2(COC(C)=O)[C@@]12CO2 (some centres undefined),–,2.17% [at 17.3 µM],–
CN(C(=O)Cc1ccccc1)C(CN1CCCC1)c1ccccc1 (centres undefined),–,-10.6%,–
COC1C(O)C(C)OC(OC2C(CO)O[C@@H](O[C@@H]3CC4CCC5C(CC[C@]6(C)[C@@H](C7=CC(=O)OC7)CC[C@]56O)[C@@]4(C)[C@H](O)C3)C(O)C2O)C1O (some centres undefined),–,–,544 nM (active)
N#CC1(N2CCCCC2)CCCCC1,–,6.55%,–
C[C@@H]1C(=O)O[C@H]2[C@H](O)[C@@]34[C@@H]5OC(=O)[C@@]3(O[C@@H]3OC(=O)[C@@H](O)[C@@]34[C@H](C(C)(C)C)[C@H]5O)[C@@]12O,inactive [at 17.3 µM],–,–
